Data as given in PubChem BioAssay (Tox21).
Records with an inconclusive call do not appear. The source made the active and inactive calls. Unless noted, the call rests on the fitted dose curve; in most records, active means well fitted curve in the direction sought with a large enough effect in the repeat runs; inconclusive means weak or mixed curves; inactive means no such curve, though single readings can be large; an effect the other way counts as inactive or inconclusive.

What was measured:
[1] = qHTS assay for small molecules that induce genotoxicity in human embryonic kidney cells expressing luciferase-tagged ATAD5 (AID 651632); further: nearly all actives have a fitted effect of over 15% in size
Summary of the method: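 Reporter cells (HEK293T) express luciferase-tagged ATAD5, a protein that accumulates after DNA damage. Treat 16 hr at 37C/5% CO2, add Amplite, wait 30 min at RT, and read luminescence.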

[2] = qHTS assay for small molecule agonists of the p53 signaling pathway - cell viability (AID 651633; calls by dose curve;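 further: p53RE-bla HCT reporter cells with a stable beta-lactamase p53 reporter; series mostly up to about 83 µM; nearly all actives have a fitted effect of over 30% in size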)
Summary of the method: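 p53RE-bla cells, seeded at 4,000 per well and rested 5 h at 37 C/5% CO2, received compounds in DMSO for 16 h at 37 C. CellTiter-Glo was then added, and luminescence was read after 30 min at room temperature to gauge cytotoxicity.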

[3] = qHTS assay for small molecules that induce genotoxicity in human embryonic kidney cells expressing luciferase-tagged ATAD5 - cell viability (AID 651634; calls by dose curve; further: nearly all actives have a fitted effect of over 25% in size)
Summary of the method: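 Seeding of 2,000 HEK293T ATAD5-luciferase cells per well preceded pin-tool compound transfer. Plates sat 15.5 hr at 37C under 5% CO2, then fluorescence was read after 30 min with CellTiter-Fluor.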

[4] = qHTS assay for small molecule disruptors of the mitochondrial membrane potential - cell viability (AID 720634; calls by dose curve;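 further: human HepG2 liver cancer cells; series mostly up to about 83 µM; nearly all actives have a fitted effect of over 20% in size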)
Summary of the method: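 Measuring cytotoxicity alongside mitochondrial potential, the screen quantified ATP by luminescence in HepG2 cells after 1 hr compound incubation and a 30 min room-temperature CellTiter-Glo step.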

[5] = qHTS assay to test for compound auto fluorescence at 590 nm (red) in HepG2 cells (AID 720674)
Summary of the method: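 Compound auto-fluorescence is scored relative to Rose Bengal sodium, measured at 540/590 nm in live HepG2 cultures after 1 hr compound contact (37 C, 5% CO2).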

[6] = qHTS assay to test for compound auto fluorescence at 535 nm (green) in HepG2 cells (AID 720675)
[7] = qHTS assay to test for compound auto fluorescence at 590 nm (red) in HEK293 cells (AID 720679)
Summary of the method: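 HEK293 cells (2,000/well, medium with 10% dialyzed FBS) attached for 4-5 hr at 37C, received 23 nL compound and were incubated overnight at 37C, 5% CO2. Red fluorescence was then read at 540/590nm Ex/Em, referenced to Rose Bengal sodium.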

[8] = qHTS assay to test for compound auto fluorescence at 535 nm (green) in HEK293 cells (AID 720680)
[9] = qHTS assay to test for compound auto fluorescence at 460 nm (blue) in HEK293 cell free culture (AID 720681)
Summary of the method: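 Test compounds were pinned into cell-free culture medium (DMEM with 10% FBS) and fluorescence was read directly at Ex/Em 405/460 nm. Signals were expressed as fluorescence equivalents of triamterene, with DMSO vehicle as control.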

[10] = qHTS assay to test for compound auto fluorescence at 535 nm (green) in HEK293 cell free culture (AID 720682)
Summary of the method: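 Green-channel intensity (Ex/Em 485/535 nm) was recorded from compound-treated wells containing only DMEM with 10% FBS. Fluorescein provided the equivalency standard.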

[11] = qHTS assay to test for compound auto fluorescence at 590 nm (red) in HepG2 cell free culture (AID 720684)
Summary of the method: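 Measured in medium alone (MEM containing 10% FBS) following pintool addition of compound; emission at 590 nm with 540 nm excitation, referenced to Rose Bengal sodium.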

[12] = qHTS assay to test for compound auto fluorescence at 460 nm (blue) in HepG2 cell free culture (AID 720685)
Summary of the method: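 Compound (23 nL) or DMSO pinned into cell-free MEM with 10% FBS; blue fluorescence read at 405/460 nm excitation/emission, expressed as auto-fluorescence equivalency to triamterene.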

[13] = qHTS assay to test for compound auto fluorescence at 460 nm (blue) in HepG2 cells (AID 720687)
Summary of the method: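 Cells (2,000/well in MEM with 10% FBS) attached overnight at 37 C, then were exposed to compound or DMSO for 1 hr at 37 C, 5% CO2. Fluorescence read at Ex/Em 405/460 nm, expressed as triamterene-equivalent signal.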

[14] = qHTS assay for small molecule disruptors of the mitochondrial membrane potential (AID 720635)
Summary of the method: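 HepG2 cells (2,000/well) attached overnight at 37C, then took compound for 1 hr at 37C, 5% CO2. Mito-MPS dye was added for 30 min; fluorescence was read at 490/535 nm (monomers) and 540/590 nm (aggregates).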

[15] = qHTS assay to test for compound auto fluorescence at 460 nm (blue) in HEK293 cells (AID 720678)
Summary of the method: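 HEK293 cells (2,000 per well, medium with 10% dialyzed FBS) attached for 4-5 hr at 37C, then received compound and stood overnight at 37C, 5% CO2. Blue fluorescence was read at Ex/Em 405/460 nm and expressed relative to triamterene.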

[16] = qHTS assay to test for compound auto fluorescence at 535 nm (green) in HepG2 cell free culture (AID 720686)
[17] = target: Glucocorticoid receptor (Homo sapiens) (UniProt P04150); experiment: qHTS assay to identify small molecule agonists of the glucocorticoid receptor (GR) signaling pathway (AID 720691; active means well fitted activation curve with a large enough effect in the signal ratio in the repeat runs, not every such curve was filed as active; the % refers to the signal ratio)
Glucocorticoid receptor (Homo sapiens), sequence (P04150 whole entry, looked up): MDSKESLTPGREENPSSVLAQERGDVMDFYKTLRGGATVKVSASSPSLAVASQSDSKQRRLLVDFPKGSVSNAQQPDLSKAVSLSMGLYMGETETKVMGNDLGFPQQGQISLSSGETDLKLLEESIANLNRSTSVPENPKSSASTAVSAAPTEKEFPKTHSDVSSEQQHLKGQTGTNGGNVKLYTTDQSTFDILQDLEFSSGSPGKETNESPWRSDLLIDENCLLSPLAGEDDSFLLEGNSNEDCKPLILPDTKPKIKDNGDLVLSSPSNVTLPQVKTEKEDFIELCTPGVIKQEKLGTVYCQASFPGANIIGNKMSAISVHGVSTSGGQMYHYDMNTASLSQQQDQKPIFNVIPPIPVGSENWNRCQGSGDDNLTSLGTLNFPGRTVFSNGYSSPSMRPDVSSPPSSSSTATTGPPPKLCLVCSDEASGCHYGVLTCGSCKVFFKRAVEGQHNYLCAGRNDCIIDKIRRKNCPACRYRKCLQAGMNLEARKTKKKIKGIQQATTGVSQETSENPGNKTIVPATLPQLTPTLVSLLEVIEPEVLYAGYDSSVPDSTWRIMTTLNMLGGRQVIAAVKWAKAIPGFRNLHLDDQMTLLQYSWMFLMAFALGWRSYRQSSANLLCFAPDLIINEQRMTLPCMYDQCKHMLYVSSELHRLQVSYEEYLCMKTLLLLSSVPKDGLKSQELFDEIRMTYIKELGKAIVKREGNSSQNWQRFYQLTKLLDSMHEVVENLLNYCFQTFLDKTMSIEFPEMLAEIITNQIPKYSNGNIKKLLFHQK
Summary of the method: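 Reporter read-out: fluorescence intensity following 2 h room-temperature LiveBLAzer B/G FRET substrate loading. Prior step: GR-bla HeLa cells held 4 h, then treated 18 h at 37 C.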

[18] = target: Glucocorticoid receptor (Homo sapiens) (UniProt P04150); experiment: qHTS assay to identify small molecule antagonists of the glucocorticoid receptor (GR) signaling pathway (AID 720692; active means well fitted inhibition curve with a large enough effect in the signal ratio in the repeat runs, not every such curve was filed as active; the % refers to the signal ratio)
Summary of the method: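 Dexamethasone (5 nM final) stimulated a stably integrated GRE-beta-lactamase reporter in HeLa cells during 18 h co-incubation with compounds; signal was quantified as fluorescence intensity of B/G FRET substrate after 2 h.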

[19] = qHTS assay to test for compound auto fluorescence at 590 nm (red) in HEK293 cell free culture (AID 720683)
Summary of the method: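 Tox21 10K library compounds were pinned into cell-free DMEM with 10% FBS and fluorescence was read at excitation 540 nm. Activity is expressed as Rose Bengal sodium equivalency.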
On the % scale 0 is the no-effect control and ±100 the full control effect.

CN1C(=O)COc2c(C(=O)NC3CN4CCC3CC4)cc(Cl)cc21 (stereo not given)
inactive: outcome [1] | Potency [2] | Potency [3] | Potency [4] | outcome [5] | outcome [6] | outcome [7] | outcome [8] | outcome [9] | outcome [10] | outcome [11] | outcome [12] | outcome [13]

CCOP(=S)(OCC)SCCl
inactive: outcome [1] | Potency [2] | Potency [4] | Potency [14] | outcome [5] | outcome [6] | outcome [15] | outcome [7] | outcome [8] | outcome [9] | outcome [10] | outcome [11] | outcome [12] | outcome [16] | outcome [13] | Potency [17] | Potency [18]

CCCCCCC1CCOC1=O (stereo not given)
inactive: outcome [1] | Potency [2] | Potency [3] | Potency [4] | Potency [14] | outcome [5] | outcome [6] | outcome [7] | outcome [8] | outcome [9] | outcome [10] | outcome [19] | outcome [11] | outcome [12] | outcome [13] | Potency [17] | Potency [18]

c1ccc2c(c1)CCNC2
inactive: outcome [1] | Potency [2] | Potency [3] | Potency [4] | outcome [5] | outcome [6] | outcome [15] | outcome [7] | outcome [8] | outcome [9] | outcome [10] | outcome [19] | outcome [11] | outcome [12] | outcome [16] | outcome [13]

CCNP(=S)(OC)O/C(C)=C/C(=O)OC(C)C (stereo not given)
inactive: outcome [1] | Potency [2] | Potency [3] | outcome [5] | outcome [6] | outcome [15] | outcome [7] | outcome [8] | outcome [9] | outcome [10] | outcome [19] | outcome [11] | outcome [12] | outcome [16] | outcome [13] | Potency [17] | Potency [18]

O=CCCl
inactive: outcome [1] | Potency [2] | Potency [3] | Potency [4] | outcome [5] | outcome [6] | outcome [15] | outcome [7] | outcome [8] | outcome [9] | outcome [10] | outcome [19] | outcome [11] | outcome [12] | outcome [16] | outcome [13] | Potency [17]

O=C(O)CBr
inactive: outcome [1] | Potency [2] | Potency [3] | Potency [4] | outcome [5] | outcome [6] | outcome [15] | outcome [7] | outcome [8] | outcome [9] | outcome [10] | outcome [12] | outcome [16] | outcome [13]

CCOC(=O)C(Cl)Cc1cc(-n2nc(C)n(C(F)F)c2=O)c(F)cc1Cl (stereo not given)
inactive: outcome [1] | Potency [2] | Potency [3] | outcome [5] | outcome [6] | outcome [15] | outcome [7] | outcome [8] | outcome [9] | outcome [10] | outcome [19] | outcome [12] | outcome [13] | Potency [17]

Cc1ccc(Cl)c(O)c1
inactive: outcome [1] | Potency [2] | Potency [3] | Potency [4] | outcome [5] | outcome [6] | outcome [7] | outcome [8] | outcome [9] | outcome [10] | outcome [19] | outcome [11] | outcome [12] | outcome [16] | outcome [13] | Potency [17] | Potency [18]

CCOc1cc(OP(=S)(OC)OC)nc(CC)n1
inactive: outcome [1] | Potency [2] | Potency [3] | Potency [4] | outcome [5] | outcome [6] | outcome [15] | outcome [7] | outcome [8] | outcome [9] | outcome [10] | outcome [19] | outcome [11] | outcome [12] | outcome [16] | outcome [13] | Potency [17] | Potency [18]

CCC1(c2cccc(O)c2)CCCCN(C)C1 (stereo not given)
inactive: outcome [1] | Potency [2] | Potency [3] | Potency [4] | fluorescence, relative to Rose Bengal [5] 0.128% [at 18.6 µM] | fluorescence, % of fluorescein control [6] 0.0413% [at 18.6 µM] | fluorescence, % of triamterene [15] 0.018% [at 18.6 µM] | fluorescence, % of fluorescent control [7] 0.162% [at 18.6 µM] | fluorescence, % of fluorescein [8] -0.0115% [at 18.6 µM] | fluorescence, % of fluorescent control [9] 0.0294% [at 18.6 µM] | activity change [10] 0.0131% [at 18.6 µM] | fluorescence, % of fluorescent control [19] 0.0544% [at 18.6 µM] | fluorescence, % of Rose Bengal [11] 0.0113% [at 18.6 µM] | fluorescence, % of fluorescent control [12] 0.002% [at 18.6 µM] | fluorescence, % of fluorescein control [16] -0.0769% [at 18.6 µM] | fluorescence, % of fluorescent control [13] -0.0146% [at 18.6 µM] | Potency [17] | Potency [18]

CNC(=O)Oc1cc(C)c(N(C)C)c(C)c1
inactive: outcome [1] | Potency [2] | Potency [3] | Potency [4] | outcome [5] | outcome [6] | outcome [15] | outcome [7] | outcome [8] | outcome [9] | outcome [10] | outcome [19] | outcome [11] | outcome [12] | outcome [16] | outcome [13] | Potency [17] | Potency [18]

CCCCCCC(=O)CCCCCC/C=C/C[C@@H](O)[C@H](O)[C@@](N)(CO)C(=O)O
inactive: outcome [1] | Potency [2] | Potency [4] | Potency [14] | outcome [5] | outcome [6] | outcome [7] | outcome [8] | outcome [9] | outcome [10] | outcome [19] | outcome [12] | outcome [16] | outcome [13] | Potency [17]

N[C@@H](Cc1ccc(Oc2cc(I)c(O)c(I)c2)c(I)c1)C(=O)O
inactive: outcome [1] | Potency [2] | Potency [4] | Potency [14] | outcome [5] | outcome [6] | outcome [15] | outcome [7] | outcome [8] | outcome [9] | outcome [10] | outcome [19] | outcome [11] | outcome [12] | outcome [16] | outcome [13]

CCOC(=O)c1ncn2c1CN(C)C(=O)c1c(I)cccc1-2
inactive: outcome [1] | Potency [2] | Potency [3] | Potency [4] | outcome [5] | outcome [6] | outcome [15] | outcome [7] | outcome [8] | outcome [9] | outcome [10] | outcome [19] | outcome [11] | outcome [12] | outcome [16] | outcome [13] | Potency [17]

CC1N=C(N)OC1c1ccccc1 (stereo not given)
inactive: outcome [1] | Potency [2] | Potency [4] | Potency [14] | outcome [5] | outcome [6] | outcome [15] | outcome [7] | outcome [8] | outcome [9] | outcome [10] | outcome [12] | outcome [16] | outcome [13] | Potency [17] | Potency [18]
